Active and inactive are the calls of the source. Where a call stands in place of a potency, no number is given. Calls come from the whole dose curve; as a rule, active = well fitted inhibition curve with a large enough effect; inconclusive = small, poorly fitted or top-dose-only effect; inactive = flat fitted curve, though single readings scatter.
biological target: Luciferin 4-monooxygenase (Photinus pyralis) (UniProt P08659); experiment: Primary firefly luciferase (FLuc) qHTS assay for identification of artifact compounds. (AID 1845220); details: purified firefly luciferase, luminescence, 5 min; series mostly up to 54.1 µM; note: nearly all actives have a fitted effect of over 60% in size
Method in brief: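 Compounds sat 15 min at room temperature with 10 uM luciferin and 10 uM ATP (pH 7.6 Tris acetate). Firefly luciferase (10 nM final) was then added, and luminescence was read 5 min later. Data normalized to no-enzyme and DMSO controls were Hill-fitted.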

Row | SMILES | Potency | activity change, negative = inhibition | outcome
1 | COc1ccccc1Oc1ccc(N(Cc2cccnc2)S(=O)(=O)CC(F)(F)F)cc1 | inactive | – | –
2 | C=CC(C)(O)CC/C=C(\C)C(=O)OC1C(O)C(CO)OC(OC(=O)C23CCC(C)(C)CC2C2=CCC4C5(C)CCC(OC6OC(COC7OCC(OC(C)=O)C(O)C7OC7OC(COC(C)=O)C(O)C(O)C7O)C(O)C(O)C6O)C(C)(C)C5CCC4(C)C2(C)C(O)C3O)C1OC1OCC(OC2OCC(O)C(OC3OCC(O)C(O)C3O)C2O)C(O)C1O (centres undefined) | – | 0.903% [at 6.45 µM] (inactive) | –
3 | O=C(CO)[C@@H](O)[C@H](O[C@@H]1O[C@H](CO)[C@H](O)[C@H](O)[C@H]1O)[C@H](O)CO | inactive | – | –
4 | C/C1=C\CCC(C)CCO[C@@H]2O[C@H](CO[C@@H]3OC[C@H](O)[C@H](O)[C@H]3OC1=O)[C@@H](O)[C@H](O)[C@H]2O (some centres undefined) | inactive | – | –
5 | Cc1csc(NC(=O)c2ccc(COc3cccc(Cl)c3)o2)n1 | inactive | – | –
6 | COC(=O)C[C@H]1C(C)(C)[C@H](OC(C)=O)C2CC3=C4CC(=O)O[C@@H](c5ccoc5)[C@]4(C)CCC3[C@@]1(C)C2=O (some centres undefined) | inactive | – | –
7 | CC(=O)O[C@]1(C(C)=O)CC[C@H]2[C@@H]3C[C@H](C)C4=CC(=O)C=C[C@]4(C)[C@@]3(F)[C@@H](O)C[C@@]21C | inactive | – | –
8 | CCCC1(c2ccccc2)NC(=O)N(CC(=O)N(C)Cc2c(F)cccc2Cl)C1=O (centres undefined) | inactive | – | –
9 | C=CC(C)(O)CC[C@H]1C(=C)CCC2[C@](C)(C(=O)O)CCC[C@@]21C (some centres undefined) | inactive | – | –
10 | C=CC(C)(O)C(O)CC1C(C)(O)C(O)C(O)C2C(C)(C)CCCC21C (centres undefined) | inactive | – | –
11 | C[C@@H]1C[C@@H](O)[C@@]23CO[C@@H](O)[C@@H]2CCC[C@@H]3[C@@]12C[C@@H](c1ccoc1)OC2=O | inactive | – | –
12 | OC[C@H]1O[C@@H](OC(CCCCc2ccc(O)cc2)CCc2ccc(O)cc2)[C@H](O)[C@@H](O)[C@@H]1O (some centres undefined) | inactive | – | –
13 | Cc1cc(Nc2ncc3cc(-c4c(Cl)cccc4Cl)c(=O)n(C)c3n2)ccc1F | inactive | – | –
14 | CC1(C(=O)O)CCCC2(C)C3=CCC4CC3(CCC12)CC4CO (centres undefined) | inactive | – | –
15 | C[C@H](O)[C@H](O)/C=C/c1cccc(O)c1CO | inactive | – | –
16 | CC1(C)C2CC=C(COC3OC(COC4OCC(O)(CO)C4O)C(O)C(O)C3O)C1C2 (centres undefined) | inactive | – | –
17 | C=CC(C)(C)C12C=C(OC)C(=O)N3C(C(C)C)C(=O)NC31N(OC)c1ccccc12 (centres undefined) | inactive | – | –
18 | [N-]=[N+]=N[C@]1(CO)O[C@@H](n2ccc(=O)[nH]c2=O)[C@@H](O)[C@@H]1O | inactive | – | –
19 | COC(=O)C[C@H]1C(C)(C)[C@H](OC(=O)C(C)C)[C@@]2(O)C(=O)[C@]1(C)C1CC[C@]3(C)C(CC(=O)O[C@H]3c3ccoc3)[C@]13O[C@@H]32 (some centres undefined) | inactive | – | –
20 | CC(C)[C@H]1CC[C@@]2(O)COC(=O)[C@H]2[C@@H]1/C=C(\CO)C(=O)O | inactive | – | –

Row | SMILES | Potency | activity change, negative = inhibition | outcome
21 | CS(=O)(=O)N(CC(=O)NCC1CC1)c1cc(C(F)(F)F)ccc1Cl | inactive | – | –
22 | CC(=O)O[C@@H]1[C@@H](OC(=O)/C=C/c2ccccc2)[C@@H](OC(C)=O)[C@H](O[C@H]2[C@@H]3C=CO[C@@H](O[C@@H]4O[C@H](CO)[C@@H](O)[C@H](O)[C@H]4O)[C@@H]3[C@@]3(CO)O[C@@H]23)O[C@H]1C | inactive | – | –
23 | CC1(C)[C@@H](O)CC[C@]2(C)[C@H]3CC=C4[C@@H]5C[C@](C)(C(=O)O)CC[C@]5(C)CC[C@@]4(C)[C@]3(C)CC[C@@H]12 | inactive | – | –
24 | NCc1ccc(Nc2ncc(F)c(Nc3ccccc3)n2)cc1 | inactive | – | –
25 | CC(=O)O[C@@H]1[C@@H](O)[C@H](C)O[C@@H](O[C@H]2[C@@H]3C=CO[C@@H](O[C@@H]4O[C@H](CO)[C@@H](O)[C@H](O)[C@H]4O)[C@@H]3[C@@]3(CO)O[C@@H]23)[C@@H]1OC(=O)/C=C/c1ccccc1 | inactive | – | –
26 | COc1c(C)c(OCC(O)C(C)(C)O)cc2c1COC2=O (centres undefined) | inactive | – | –
27 | C[C@@H]1O[C@@H](O[C@H]2[C@H](O[C@H]3[C@H](O[C@H]4CC[C@@]5(C)C(CC[C@]6(C)C5CC=C5[C@@H]7CC(C)(C)C[C@@H](O)[C@]7(C)CC[C@]56C)[C@@]4(C)CO)O[C@H](C(=O)O)[C@@H](O)[C@@H]3O)OC[C@H](O)[C@@H]2O)[C@H](O)[C@H](O)[C@H]1O (some centres undefined) | – | – | inactive [at 11.6 µM]
28 | CCOc1ccc(S(=O)(=O)n2c(C)nc3ccccc32)cc1 | inactive | – | –
29 | Cc1ccc(NC(=O)C(=O)NC2CC(C)(C)NC(C)(C)C2)cc1 | inactive | – | –
30 | CC1=C(C(=O)O)/C(=C\CO[C@@H]2O[C@H](CO)[C@@H](O)[C@H](O)[C@H]2O)C(OC(=O)/C=C\c2ccc(O)cc2)C1 (some centres undefined) | inactive | – | –
31 | C=C(C)C1CCC2(C(=O)O)CCC3(C(=O)O)C(CCC4C5(C)CCC(O)C(C)(C(=O)O)C5CCC43C)C12 (centres undefined) | inactive | – | –
32 | COc1c2c(c(CO)c3c1C(=O)OC3)OC1(C)CCC3(O)C(C)(C)OC(=O)CCC3(C)C1C2 (centres undefined) | inactive | – | –
33 | OCCc1ccc(O[C@@H]2O[C@H](CO)[C@@H](O)[C@H](O)[C@H]2O)cc1 | inactive | – | –
34 | C[C@@H]1CCC2C(C)(C)[C@H](O)CC[C@]2(C)[C@@]12Cc1c(O)cc3c(c1O2)CN([C@@H](CCC(=O)O)C(=O)O)C3=O (some centres undefined) | inactive | – | –
35 | CC(=O)O[C@@H]1[C@H](O[C@@H]2O[C@@H](CO)[C@H](O)[C@H]2O)[C@@H](O[C@@H]2O[C@@H](C)[C@H](O[C@@H]3OC[C@@H](O)[C@H](O)[C@H]3O)[C@@H](O)[C@H]2O)[C@H](OC(=O)[C@]23CCC(C)(C)C[C@H]2C2=CCC4[C@@]5(C)CC[C@H](O[C@@H]6O[C@H](C(=O)O)[C@@H](O)[C@H](O)[C@H]6O[C@@H]6O[C@H](CO)[C@H](O)[C@H](O)[C@H]6O)[C@@](C)(C=O)C5CC[C@@]4(C)[C@]2(C)CC3)O[C@@H]1C (some centres undefined) | – | 4.46% [at 11.6 µM] (inactive) | –
36 | C[C@@H]([C@@H](O)c1ccc(O)cc1)N1CCC(O)(c2ccccc2)CC1 | inactive | – | –
37 | CC1(C)CC2C(O)c3cocc3CC(C)(O)C2C1 (centres undefined) | inactive | – | –
38 | Cn1c(=O)n(-c2ccc(C(C)(C)C#N)cc2)c2c3cc(C#Cc4cccnc4)ccc3ncc21 | inactive | – | –
39 | CN1CCN(C2CCC(n3cc(-c4ccc(Oc5ccccc5)cc4)c4c(N)ncnc43)CC2)CC1 (centres undefined) | inactive | – | –
